# Source: PubChem BioAssay (Broad Institute)
# Hits are enriched below; roughly 2.9% of the tested compounds scored in any of these assays.
# Vif inh: blocks HIV Vif function. HEK293T cells, Vif self-association by quenched fluorescence, imaging, 24 h. inhibition, % at 7.49 µM. 340,000 tested, 0.35% active; in the data active means inhibition above about 50%, passing the limit was not always enough; inconclusive means no clear call, values can overlap the other calls; inactive means below about 31%
# N-glyco inh: blocks N-linked glycosylation in D54 reporter cells; D54 ERlucT glycosylation luciferase reporter, 24 h; percent of 100 nM tunicamycin response; reporter increase, % at 12.5 µM; 360,000 tested, 0.23% active; AID 588692;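 active means mean luciferase reporter signal, scaled so untreated is 0 and the glycosylation-blocking control 100, at or above a set limit in every replicate; inconclusive means mean reaches the limit but not every replicate does; inactive means mean below the limit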;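 further: luciferase carries N-glycosylation sites so blocking glycosylation raises the light; 0% = median of neutral control wells and 100% = median of 100 nM tunicamycin wells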
# Wnt bcat act: activators of Wnt/beta-catenin signaling | AID 743398 | Wnt/beta-catenin reporter cell assay, activator, plate reader | 300,000 tested, 1.2% active | activation, % at 9.35 µM; in the data active means activation above about 30%, passing the limit was not always enough; inconclusive means no clear call, values can overlap the other calls;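 further: 0% = neutral control wells and 100% = positive control wells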
# esBAF inh: inhibitors of esBAF chromatin remodeling in mouse ES cells; Bmi1-luciferase knock-in reporter, 24 h; 100% = twice the neutral-well signal; reporter increase, % at 12.5 µM; 350,000 tested, 2% active; AID 602393; in the data active means activation above about 40%; inconclusive means no clear call, values can overlap the other calls;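 further: 0% = median of the plate's neutral control wells and 100% = double that signal; a rise in the Bmi1 reporter signal indicates esBAF inhibition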
# MITF TRPM1 HTS: MITF TRPM1 promoter activation in melanoma cells | SK-MEL-5 TRPM1-promoter luciferase, 24 h; % of positive control, neutral wells = 0 | activation, % at 12.5 µM | 300,000 tested, 0.75% active;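 active means mean activation of at least 80% with every replicate also reaching 80%; inconclusive means mean reaches 80% but some replicate falls short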;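 further: 0% = neutral control wells and 100% = parthenolide positive control wells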
# PvdQ acylase: P. aeruginosa PvdQ acylase inhibition; AID 488965; 340,000 tested, 0.063% active; inhibition, % at 10 µM; purified PvdQ acylase, fluorescence plate reader; in the data active means inhibition above about 30%, passing the limit was not always enough; inconclusive means no clear call, values can overlap the other calls;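 further: 0% = vehicle neutral wells and 100% = reference inhibitor wells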
# Ring1 derepress: esBAF inhibition confirmed by Ring1 de-repression | mouse ESC E14, Ring1 mRNA RT-qPCR fold change | shares compounds with esBAF inh | 550 tested, under 10 active | fold change at 33 µM;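 active means Ring1 gene expression raised more than 2-fold over untreated cells in both replicates at either tested dose; inconclusive means only one replicate above 2-fold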;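 further: Ring1 transcript normalised to actin housekeeping signal by TaqMan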
# Fgf4 repress: represses Fgf4 in mouse ESCs, confirming esBAF inhibition; 550 tested, 4% active; mouse ESC E14, Fgf4 mRNA qPCR fold change; hits give low values; shares compounds with esBAF inh; Fgf4 expression fold change at 33 µM;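 active means Fgf4 expression under 0.8 fold of control in both repeat measurements at one or both tested doses; inconclusive means under 0.8 fold in just a single repeat measurement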;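 further: Fgf4 transcript normalised to actin in duplex TaqMan qPCR; cells exposed to compound for 24 h before lysis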
# Bmi1 derepress: de-represses Bmi1 in mouse ESCs, confirming esBAF inhibition; shares compounds with esBAF inh; mouse ESE14 ES cells, Bmi1 mRNA qPCR fold; hits give high values; fold change at 33 µM; 550 tested, under 10 active; AID 743180;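 active means Bmi1 expression fold change above 6 at either tested concentration, seen in replicate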;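 further: higher fold means more Bmi1 de-repression and stronger esBAF inhibition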
# A549 cytotox: cytotoxicity in A549 cells. shares compounds with esBAF inh. plate reader. cell viability change % (negative = cytotoxic), % at 25 µM, hits read low. 550 tested, under 10 active; call rule not given here
# HepG2 cytotox SP: cytotoxicity in HepG2 cells | activity change, negative = inhibition, % at 25 µM | plate reader; hits give low values | 550 tested, 4% active | shares compounds with esBAF inh | AID 743189; in the data active means activity change below about -50%
# HEK293 tox SP: kills or reduces viability of HEK293 cells; HEK293 cytotoxicity, plate reader; shares compounds with esBAF inh; 550 tested, 3% active; AID 743190; activity change, negative = inhibition, % at 25 µM, hits read low; in the data active means activity change below about -38%, passing the limit was not always enough
# Starred values were filed as active, the others as inactive; i = inactive; ? = inconclusive; · = no result shown.
SMILES,Vif inh,N-glyco inh,Wnt bcat act,esBAF inh,MITF TRPM1 HTS,PvdQ acylase,Ring1 derepress,Fgf4 repress,Bmi1 derepress,A549 cytotox,HepG2 cytotox SP,HEK293 tox SP
C[C@@H]1CCCCO[C@H](CN(C)Cc2ccncc2)[C@H](C)CN([C@H](C)CO)C(=O)c2cc(NS(=O)(=O)c3ccccc3)ccc2O1,·,·,·,-2,·,·,·,·,·,·,·,·
c1ccc(-c2cc3ccccc3[nH]2)cc1,-7,-3,28,54*,96*,-13,0.96,1.1,1.2,-3,-24,-17
FC(F)(F)c1cccc(-c2cc3nc(NCCOc4ccccc4)ccn3n2)c1,-7,0,6,34,·,·,·,·,·,·,·,·
COc1ccc(CNC(=O)Nc2cccc(C)c2)cc1,·,-2,35*,67*,75,-10,1.2,1.1,1.4,0,2,3
C=CCNc1nc(NCc2ccc(NC(C)=O)cc2)c2sc(-c3ccccc3)cc2n1,·,-5,0,66*,·,·,·,·,·,-69*,-88*,-121*
COc1ccc(S(=O)(=O)Nc2ccc3c(c2)C(=O)N([C@@H](C)CO)C[C@@H](C)[C@H](CN(C)Cc2ccc4c(c2)OCO4)OCCCC[C@@H](C)O3)cc1,·,·,·,-5,·,·,·,·,·,·,·,·
COc1ccc(-c2cnc(C(O)c3ccc(-c4ccccc4)cc3)[nH]2)cc1 (stereo not given),5,0,-2,-3,·,·,·,·,·,·,·,·
COc1ccc(NC(=O)Nc2cccc3c2O[C@@H](CN(C)C(=O)Nc2cccc4ccccc24)[C@H](C)CN([C@H](C)CO)C3=O)cc1,·,·,·,21,·,·,·,·,·,·,·,·
Cc1ccc(S(=O)(=O)NCc2ccccc2)cc1C(=O)NC1CCC(C)CC1 (stereo not given),-12,-4,21,74*,79,-9,1.1,0.9,1.5,-12,-1,-10
Cc1ccc(S(=O)(=O)N(C)C[C@@H]2Oc3c(NC(=O)c4nc5ccccc5s4)cccc3C(=O)N([C@H](C)CO)C[C@H]2C)cc1,·,·,·,9,·,·,·,·,·,·,·,·
Cc1ccc(Cl)c2c(N=Nc3ccccc3)c(O)[nH]c12,i,1,14,58*,35,6,1.5,0.98,1.6,4,24,-9
Cc1ccc(NC(=O)Nc2cccc(C)n2)c(C)c1,-4,-1,39*,56*,22,-5,1.1,0.84,1.4,-1,-26,10
COc1ccccc1C=Cc1ccnc2ccccc12,16,-3,-3,82*,-2,-10,1.1,0.49*,11*,-8,34,-37
CCn1c(SCc2ccccc2Cl)nc2ccccc21,-2,-3,-6,57*,40,-9,1.2,0.87,1.4,-16,-13,-14
COC(=O)Cc1ccc(OCc2ccc(Cl)nc2)cc1,-3,-2,-2,59*,95*,-6,1.2,0.91,1.8,0,-30,-4
O=C1CC(c2ccc(O)c(O)c2)Oc2cc(O)cc(O)c21 (stereo not given),15,0,-1,7,14,6,·,·,·,·,·,·
Nc1cc2c(cc1Cl)-c1ccccc1C2,-2,-6,0,108*,67,-10,0.86,0.82,1.6,-3,15,-4
COc1ccc2nc(C)cc(Nc3ccc(C)cc3)c2c1,6,4,-3,2,-11,-9,·,·,·,·,·,·
C[C@@H]1CCCCO[C@@H](CN(C)Cc2ccc(C(F)(F)F)cc2)[C@@H](C)CN([C@@H](C)CO)C(=O)c2cc(NS(C)(=O)=O)ccc2O1,·,·,·,-1,·,·,·,·,·,·,·,·
CC(C)NC(=O)Nc1cccc2c1O[C@@H](CN(C)Cc1ccncc1)[C@@H](C)CN([C@H](C)CO)C2=O,·,·,·,5,·,·,·,·,·,·,·,·
Oc1ccccc1C=NN1CCCCCC1,9,-1,-1,77*,69,-9,1.2,0.81,1.4,-4,20,2
CC(=O)Oc1ccc(-c2cc3ccccc3oc2=O)cc1,4,1,28,69*,·,-1,1.2,?,1.2,-5,-1,0
